In PubChem BioAssay (NCI):
The panel holds about 79,000 compounds, 15% with a hit somewhere; the sample as a whole holds those more often. Unmarked numbers belong to inactive results. Calls of active or inactive are those of the source. Rule as the data show it: active = growth inhibition above about 70%; inactive = the rest.

Columns and labels:
[1] = NCI Yeast Anticancer Drug Screen. Data for the rad50 strain (AID 155);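 also: 0% = growth of vehicle-only cultures of the same strain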; details: S. cerevisiae rad50 strain growth inhibition; at 50.0 µM; active compounds read high
In short: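 DNA repair mutant yeast, compound exposure, growth read-out; inhibition is taken relative to vehicle.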

[2] = NCI Yeast Anticancer Drug Screen. Data for the mec2-1 strain (AID 157); details: S. cerevisiae mec2-1 strain, at 50.0 µM, active compounds read high
In short: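 Mutant yeast (mec2-1) grown with compound; growth inhibition relative to vehicle control reported.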

[3] = NCI Yeast Anticancer Drug Screen. Data for the sgs1 mgt1 strain (AID 161);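 also: 0% = growth of cultures given vehicle only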; details: S. cerevisiae sgs1 mgt1 strain, at 50.0 µM, active compounds read high
In short: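 Growth of a repair-deficient yeast mutant was monitored after compound treatment and expressed as inhibition relative to vehicle-treated cultures.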

[4] = NCI Yeast Anticancer Drug Screen. Data for the cln2 rad14 strain (AID 165);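 also: 0% = growth equal to vehicle treated cultures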; details: S. cerevisiae cln2 rad14 strain, at 50.0 µM, active compounds read high
In short: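 Readout is yeast growth inhibition versus vehicle-treated controls, using a strain with cln2 and rad14 alterations exposed to compound.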

[5] = NCI Yeast Anticancer Drug Screen. Data for the bub3 strain (AID 167); details: S. cerevisiae bub3 mutant strain, at 50.0 µM, active compounds read high
In short: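 In this screen, a yeast mutant lacking normal mitotic checkpoint function is challenged with compound. Relative growth versus vehicle gives the inhibition value.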

[6] = NCI Yeast Anticancer Drug Screen. Data for the mlh1 rad18 strain (AID 175); details: S. cerevisiae mlh1 rad18 strain growth inhibition; at 50.0 µM; active compounds read high
In short: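 Genetically defined yeast (DNA repair-deficient) exposed to compounds; growth inhibition determined relative to vehicle.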

SMILES	growth inhibition [1]	growth inhibition [2]	growth inhibition [3]	growth inhibition [4]	growth inhibition [5]	growth inhibition [6]
CCc1n[nH]c(=S)n1/N=C/c1ccc(-c2ccc([N+](=O)[O-])cc2)o1	14.6%	-17.6%	-14%	9.85%	-14.1%	10.3%
C[N+](C)(C)C(Cc1c[nH]c(=S)[nH]1)C(=O)O (stereo unspecified)	-14.9%	-44.4%	-31.1%	9.45%	-8.4%	-20.4%
C#CCNC(=O)CCC(N)C(=O)O (stereo unspecified)	-0.1%	-15.2%	-14.8%	3.05%	-11.8%	2.65%
O=C(CCCCCCCC(=O)OC(CCC1CCCO1)CCC1CCCO1)OC(CCC1CCCO1)CCC1CCCO1 (stereo unspecified)	6.1%	-18.6%	-4.5%	-9.75%	-6.5%	7.05%
CCN(CC)CCN(C(=S)Nc1ccccc1)c1ccccc1	5%	28.1%	17.6%	-10.1%	9.5%	27.4%
F[Si](c1ccccc1)(c1ccccc1)c1cccc2ccccc12	98.7% (active)	98.6% (active)	99.2% (active)	98.8% (active)	98.5% (active)	98.8% (active)
C#CC1(O)c2ccccc2C(=O)c2ccccc21	-1.05%	-7.85%	-7.65%	-7.35%	6.7%	-2.35%
CCOC(=O)C1Cc2cc(C)c(C)cc2N(C)C1=O (stereo unspecified)	7.6%	-10.2%	5.9%	-22.5%	22.1%	-3.6%
Cc1cc2c(=O)cc(-c3ccncc3)oc2c(C(N)=O)c1C	14.8%	4.2%	-12%	-1%	17.6%	22.5%
Nc1ccc2cccc(O)c2c1	44.1%	24.2%	12.9%	-9.4%	34.2%	32.4%
Cn1c(=O)c2c(nc(N(CCN(N=O)c3nc4c(c(=O)n(C)c(=O)n4C)n3C)N=O)n2C)n(C)c1=O	-11%	-4.35%	-25.7%	-0.3%	-8.85%	-0.65%
CC(CO)CCNc1ncnc2c1ncn2CCC(=O)O (stereo unspecified)	-8.7%	6%	-29.9%	-23.5%	17.2%	-0.95%
CN(C)c1nc2nccnc2c(=O)[nH]1	11.4%	-1.75%	-11.2%	-52.5%	6.45%	-14.3%
CCOC(=O)C(CN(CC)CC)c1ccccc1 (stereo unspecified)	-1.15%	-6.35%	-3.25%	1.8%	1.95%	10.3%
Cc1cc(=O)c2c(Br)ccc(Br)c2[nH]1	3.5%	-16.1%	-1.1%	3.4%	7.3%	-13.8%
CC(C)n1ncc2c(N)ncnc21	4.2%	-2.2%	-6.8%	-26.8%	21.4%	-3.8%
O=[N+]([O-])c1ccc(P(=O)(Nc2ccc3ccccc3c2)Nc2ccc3ccccc3c2)cc1	34.5%	15.2%	15.5%	0.2%	13.1%	46.5%
C/C=C/c1cc(C=O)cc(OC)c1O	0.15%	-8.1%	-5.4%	-10.6%	-4.4%	5.75%
CC1=NN(c2nc(N)nc(CO)n2)C(C)(C)C1	12.2%	5.75%	3.2%	5.55%	1%	-72.5%
CCN(CC)CCNC(=O)c1cn2c(ccc3sc4ccccc4c(=O)c32)n1	70.8% (active)	57.5%	48.7%	38.3%	26.3%	28.8%
CC(C)(C)C(=O)C(C(=O)c1ccccc1)C(=O)C(C)(C)C	-4.65%	-16.4%	19.9%	6.85%	9.8%	-30.2%

SMILES	growth inhibition [1]	growth inhibition [2]	growth inhibition [3]	growth inhibition [4]	growth inhibition [5]	growth inhibition [6]
c1ccc2c(c1)Cc1c-2n[nH]c1-c1[nH]nc2c1Cc1ccccc1-2	26.6%	8.85%	34.8%	22.3%	16%	55.2%
CCOc1ccc2nc3cc(I)ccc3c(N)c2c1	8.15%	-24.2%	14.6%	-10.3%	-0.05%	27.1%
CC1SC2=NC3=C(c4ccccc4C3=O)C(c3ccc(Br)cc3)N2C1=O (stereo unspecified)	-37.5%	-15.9%	-36.3%	-15.8%	-37%	-32.8%
O=C(O)c1ccc(N2CCOCC2)cc1	-20%	-13.5%	-15.4%	-15.6%	-9.3%	6.6%
CC(c1ccccc1)C(OCc1ccccc1)OCc1ccccc1 (stereo unspecified)	-17.1%	9.15%	4.55%	-36.5%	22.6%	1.2%
CN(C)c1ccc(C2(c3ccc(N(C)C)cc3)OC(=O)c3cc(N(C)C)ccc32)cc1	4.55%	-6.2%	-0.75%	-31.7%	16.4%	33.7%
CCC(CC)C(=O)NC(=O)NC	-4.85%	-16.5%	-21.2%	-25.1%	-8.05%	21%
CCN(CC)c1cc2c3c(c1)CCCN3CCC2	-20.9%	-27.9%	-3.85%	2.55%	-8.1%	-0.65%
OCCN(CCO)c1ccc2c(c1)Cc1cc(Br)ccc1-2	1.25%	6%	-4.35%	-2.7%	22.5%	5.15%
Oc1ccccc1C=Nc1ccccc1	29%	1.95%	0%	6.8%	-1.25%	-2.4%
Cc1ncc(CO)c(Cc2ccc(N(C)C)cc2)c1O	3.15%	-2.25%	-5.9%	-2.25%	-58.8%	1.8%
CCOC(=O)c1c(O)c(Cc2ccccc2)c(=O)n2c1[nH]c1cc(C)c(C)cc12	26.6%	26.2%	12.2%	15.5%	-0.95%	-1%
C/C=C/c1nc2ccccc2[nH]1	-11.2%	-2.45%	-3%	-2.45%	-6.45%	-0.95%
CC(=O)c1cc2c(cc1C)C(C(C)C)CCC2(C)C (stereo unspecified)	3.75%	-14.6%	6.55%	-18.8%	41.7%	6.85%
NC(=O)c1ncn(C2CCC(CP(=O)(O)O)C2)c1N (stereo unspecified)	-7.45%	-14.1%	-9.55%	-28.4%	-7%	5.8%
Cc1cc(-c2cccc3ccccc23)c(C#N)c(=S)n1C1OC(CO)C(O)C(O)C1O (stereo unspecified)	14.1%	4.4%	47.4%	9.5%	15.8%	33.6%
CC(=O)Nc1ccc(OCCCc2ccccc2)c([N+](=O)[O-])c1	-7.2%	43.6%	23.5%	-20.7%	20.4%	-2.65%
Cc1cc2c(c3oc(C4(C)OC4C4OC4C)cc(=O)c13)C(=O)c1c(O)c(C3CC(C)(N(C)C)C(O)C(C)O3)cc(C3CC(N(C)C)C(O)C(C)O3)c1C2=O (stereo unspecified)	88.6% (active)	92.2% (active)	90.7% (active)	88.8% (active)	89.2% (active)	87.5% (active)
O=C(OCC1C2CCC(C2)C1c1ccccc1)c1ccc([N+](=O)[O-])cc1 (stereo unspecified)	1.4%	8.5%	-2%	-22.7%	-2.75%	10.5%
CC1CCc2cc(Br)ccc2N1N (stereo unspecified)	33.1%	0.85%	-5.35%	9.8%	-4.8%	27.8%
